In all, about 5,500 compounds went through this assay and about 2,000 (36%) were called active. Not shown: some 18% with an inconclusive outcome. No stated cut-off is given here; in the data, active means normalized growth mostly below about 0.91 (no sharp cut-off); inconclusive means no clear call, values can overlap the other calls; inactive means mostly above about 0.92. Some of the results follow.
Test: chemical genetic growth profiling, strain panel (AID 1159580);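 further: tested at 20 µM; growth read once vehicle control cultures reached saturation at 30 °C; 1 = growth at the plate median or of vehicle wells; lower values mean less growth of the strain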
Conditions: growth OD

Measured: normalized growth

CCC(=O)OC1[C@@H]2CC3=C4CC(=O)O[C@@H](c5ccoc5)[C@]4(C)CCC3[C@@](C)(C2=O)[C@@H](CC(=O)OC)C1(C)C (stereo partly specified)
inactive: S. cerevisiae deletion strains, locus YJR066W, strain TOR1, active compounds read low 0.936 | S. cerevisiae deletion strains, locus YKL009W, strain mrt4, active compounds read low 1 | S. cerevisiae deletion strains, locus YKL068W, active compounds read low 1.01 | S. cerevisiae deletion strains, locus YKL085W, strain MDH1 (second series), active compounds read low 1 | S. cerevisiae deletion strains, locus YKL085W, strain MDH1, active compounds read low 1 | S. cerevisiae deletion strains, locus YKL160W, strain elf1, active compounds read low 1.01 | S. cerevisiae deletion strains, locus YKL190W, strain CNB1, active compounds read low 0.999 | S. cerevisiae deletion strains, locus YKR001C, strain vps1, active compounds read low 1.02 | S. cerevisiae deletion strains, locus YKR026C, strain gcn3, active compounds read low 0.991 | S. cerevisiae deletion strains, locus YKR091W, strain srl3, active compounds read low 0.984 | S. cerevisiae deletion strains, locus YLL001W, strain dnm1, active compounds read low 1 | S. cerevisiae deletion strains, locus YLL026W, active compounds read low 0.988 | S. cerevisiae deletion strains, locus YLL041C, strain sdh2, active compounds read low 0.992 | S. cerevisiae deletion strains, locus YLR027C, strain aat2, active compounds read low 0.992 | S. cerevisiae deletion strains, locus YLR039C, strain RIC1, active compounds read low 0.884 | S. cerevisiae deletion strains, locus YLR058C, strain SHM2, active compounds read low 1 | S. cerevisiae deletion strains, locus YLR102C, strain apc9, active compounds read low 1.02 | S. cerevisiae deletion strains, locus YLR113W, strain HOG1, active compounds read low 1.01 | S. cerevisiae deletion strains, locus YLR221C, strain rsa3, active compounds read low 0.985 | S. cerevisiae deletion strains, locus YLR258W, strain gsy2, active compounds read low 1.01 | S. cerevisiae deletion strains, locus YLR262C, strain YPT6 (second series), active compounds read low 0.908 | S. cerevisiae deletion strains, locus YLR262C, strain YPT6, active compounds read low 0.782 | S. cerevisiae deletion strains, locus YLR268W, strain sec22, active compounds read low 0.997 | S. cerevisiae deletion strains, locus YLR320W, strain mms22, active compounds read low 0.976 | S. cerevisiae deletion strains, locus YLR342W, strain FKS1, active compounds read low 0.981 | S. cerevisiae deletion strains, locus YLR357W, strain rsc2, active compounds read low 1.03 | S. cerevisiae deletion strains, locus YLR370C, strain arc18, active compounds read low 0.983 | S. cerevisiae deletion strains, locus YLR371W, strain rom2, active compounds read low 1.01 | S. cerevisiae deletion strains, locus YLR384C, strain iki3, active compounds read low 1 | S. cerevisiae deletion strains, locus YLR418C, strain cdc73, active compounds read low 1.03 | S. cerevisiae deletion strains, locus YML016C, strain PPZ1, active compounds read low 1 | S. cerevisiae deletion strains, locus YML032C, strain rad52, active compounds read low 1.02 | S. cerevisiae deletion strains, locus YML120C, strain ndi1, active compounds read low 0.999 | S. cerevisiae deletion strains, locus YML124C, strain tub3, active compounds read low 1.01 | S. cerevisiae deletion strains, locus YMR058W, strain fet3, active compounds read low 0.994 | S. cerevisiae deletion strains, locus YMR078C, strain ctf18, active compounds read low 1.02 | S. cerevisiae deletion strains, locus YMR125W, strain sto1, active compounds read low 0.996 | S. cerevisiae deletion strains, locus YMR129W, active compounds read low 0.998 | S. cerevisiae deletion strains, locus YMR205C, strain PFK2, active compounds read low 0.995 | S. cerevisiae deletion strains, locus YMR223W, strain ubp8, active compounds read low 1.01 | S. cerevisiae deletion strains, locus YMR231W, strain pep5, active compounds read low 0.955 | S. cerevisiae deletion strains, locus YMR307W, strain GAS1, active compounds read low 0.842 | S. cerevisiae deletion strains, locus YNL067W, strain RPL9B, active compounds read low 1.01 | S. cerevisiae deletion strains, locus YNL071W, strain lat1, active compounds read low 0.993 | S. cerevisiae deletion strains, locus YNL153C, strain GIM3, active compounds read low 1.02 | S. cerevisiae deletion strains, locus YNL183C, strain NPR1, active compounds read low 0.946 | S. cerevisiae deletion strains, locus YNL209W, strain ssb2, active compounds read low 1 | S. cerevisiae deletion strains, locus YNL233W, strain BNI4, active compounds read low 0.954 | S. cerevisiae deletion strains, locus YNL248C, strain rpa49, active compounds read low 0.992 | S. cerevisiae deletion strains, locus YNL250W, strain rad50, active compounds read low 1.01 | S. cerevisiae deletion strains, locus YNL271C, strain bni1, active compounds read low 1.01 | S. cerevisiae deletion strains, locus YNL298W, strain CLA4, active compounds read low 1.03 | S. cerevisiae deletion strains, locus YNL307C, strain MCK1, active compounds read low 1.01 | S. cerevisiae deletion strains, locus YNL322C, strain KRE1 (second series), active compounds read low 0.996 | S. cerevisiae deletion strains, locus YNL322C, strain KRE1, active compounds read low 0.992 | S. cerevisiae deletion strains, locus YNR049C, strain mso1, active compounds read low 0.989 | S. cerevisiae deletion strains, locus YNR052C, strain pop2, active compounds read low 1.03 | S. cerevisiae deletion strains, locus YOL012C, strain htz1 1.24 | S. cerevisiae deletion strains, locus YOL147C, strain pex11, active compounds read low 1.02 | S. cerevisiae deletion strains, locus YOR001W, strain rrp6, active compounds read low 0.994 | S. cerevisiae deletion strains, locus YOR061W, strain CKA2, active compounds read low 0.996 | S. cerevisiae deletion strains, locus YOR069W, strain VPS5, active compounds read low 1 | S. cerevisiae deletion strains, locus YOR070C, strain gyp1, active compounds read low 0.988 | S. cerevisiae deletion strains, locus YOR080W, strain dia2, active compounds read low 0.981 | S. cerevisiae deletion strains, locus YOR083W, strain WHI5, active compounds read low 1.02 | S. cerevisiae deletion strains, locus YOR106W, strain vam3, active compounds read low 1.03 | S. cerevisiae deletion strains, locus YOR136W, strain idh2, active compounds read low 1.02 | S. cerevisiae deletion strains, locus YOR144C, strain elg1, active compounds read low 1.01 | S. cerevisiae deletion strains, locus YOR184W, strain ser1, active compounds read low 0.989 | S. cerevisiae deletion strains, locus YOR231W, strain MKK1, active compounds read low 1.01 | S. cerevisiae deletion strains, locus YOR265W, strain rbl2, active compounds read low 0.994 | S. cerevisiae deletion strains, locus YOR270C, strain vph1, active compounds read low 0.858 | S. cerevisiae deletion strains, locus YOR290C, strain snf2, active compounds read low 0.996 | S. cerevisiae deletion strains, locus YOR316C, strain cot1, active compounds read low 1.01 | S. cerevisiae deletion strains, locus YPL051W, strain arl3, active compounds read low 0.982 | S. cerevisiae deletion strains, locus YPL055C, strain LGE1, active compounds read low 1.01 | S. cerevisiae deletion strains, locus YPL078C, strain atp4, active compounds read low 1.02 | S. cerevisiae deletion strains, locus YPL106C, strain sse1, active compounds read low 1.04 | S. cerevisiae deletion strains, locus YPL240C, strain hsp82, active compounds read low 0.99 | S. cerevisiae deletion strains, locus YPL256C, strain CLN2, active compounds read low 0.983 | S. cerevisiae deletion strains, locus YPR119W, strain clb2, active compounds read low 1.01 | S. cerevisiae deletion strains, locus YPR141C, strain kar3, active compounds read low 1.01 | S. cerevisiae deletion strains, locus YPR163C, strain tif3, active compounds read low 1.01 | S. cerevisiae deletion strains, locus YPR167C, strain met16, active compounds read low 0.998 | S. cerevisiae deletion strains, strain wtn01, active compounds read low 1.07 | S. cerevisiae strains, strain wild type, active compounds read low 0.976
